In PubChem BioAssay (EPA / NIEHS):
“And” between values parts separate entries of the source, which are not always exact repeats. Equal entries are not always repeated. Inconclusive results are not listed. Some compounds were tested as several samples or in several runs, with calls that do not always agree. The source made the active and inactive calls. How the source made its calls, unless noted: active means hit-call score of the fitted dose curve at least 0.9, where 1 is the maximum; inconclusive means response in the unintended direction; inactive means score below 0.9.

Experiments:
[1] = system: zebrafish Estrogen Receptor (ER2b), gene 317733; assay: ATG_zfER2b_XSP2: Attagene TRANS-FACTORIAL Multi-Species (XSP2) HepG2 Assay for zebrafish Estrogen Receptor (ER2b) (AID 2283823);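 further: fitted upward as reporter gain over DMSO so potency reflects activation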
Summary of the method: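 In this multiplexed trans-activation format, HepG2 cells expressing exogenous NR-Gal4 fusions drive GAL4-UAS reporters. Exposure lasts 24 h, and reporter mRNA induction is read by RT-PCR with capillary electrophoresis detection.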

[2] = system: frog Estrogen Receptor (ER2), gene 100174814; assay: ATG_frER2_XSP2: Attagene TRANS-FACTORIAL Multi-Species (XSP2) HepG2 Assay for frog Estrogen Receptor (ER2) (AID 2283828)
Summary of the method: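 Human liver HepG2, transient MRTU transfection (TRANS format, exogenous NR–Gal4). 24 h cpd exposure. Total RNA → RT → PCR → FAM label → HpaI cut → CE. Positive direction vs DMSO.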

[3] = target: Peroxisome proliferator-activated receptor gamma (Homo sapiens) (UniProt P37231); assay: ATG_hPPARg_XSP2: Attagene TRANS-FACTORIAL Multi-Species (XSP2) HepG2 Assay for human Peroxisome Proliferator-activated Receptor gamma (PPARg) (AID 2283829);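 further: actives raise reporter mRNA above DMSO so AC50 reflects PPARg activation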
Summary of the method: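 Multiplexed transactivation in transfected HepG2 liver cells. Gal4-chimeric receptor activity reported as induced reporter transcript after 24 h.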

[4] = target: mouse Peroxisome Proliferator-activated Receptor gamma (PPARg), Pparg (gene 19016) (UniProt P37238); assay: ATG_mPPARg_XSP2: Attagene TRANS-FACTORIAL Multi-Species (XSP2) HepG2 Assay for mouse Peroxisome Proliferator-activated Receptor gamma (PPARg) (AID 2283830);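 further: hits are gains in reporter mRNA above DMSO so AC50 marks activation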
Summary of the method: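 HepG2 cells transiently transfected with GAL4-UAS reporter units for chimeric NR-Gal4 proteins including mouse PPARg, exposed 24 h; medium contained 3 nM 6-alpha-fluorotestosterone and 1.5 nM norgestrel. Reporter mRNA quantified by RT-PCR, HpaI digestion and capillary electrophoresis, vs DMSO.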

[5] = target: Nuclear receptor subfamily 1 group I member 2 (Mus musculus) (UniProt O54915); assay: ATG_mPXR_XSP2: Attagene TRANS-FACTORIAL Multi-Species (XSP1) HepG2 Assay for mouse Pregnane X Receptor (PXR) (AID 2283831)
Summary of the method: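 Human liver HepG2 cells expressing exogenous receptor-GAL4 chimeras were exposed to test chemicals for 24 h. Induction of reporter mRNA was scored as gain of fluorescence signal over DMSO controls.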

[6] = target: zebrafish Thyroid Hormone Receptor alpha (TRa), thraa (gene 30670) (UniProt Q98867); assay: ATG_zfTRa_XSP2: Attagene TRANS-FACTORIAL Multi-Species (XSP1) HepG2 Assay for zebrafish Thyroid Hormone Receptor alpha (TRa) (AID 2283832);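 further: actives raise zebrafish TRa-Gal4 reporter transcript above DMSO baseline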
Summary of the method: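 Chimeric receptor-Gal4 activity was assessed in transfected human liver HepG2 cells 24 h after dosing, using reporter transcript levels detected by RT-PCR and capillary electrophoresis. DMSO served as baseline.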

[7] = system: zebrafish Peroxisome Proliferator-activated Receptor gamma (PPARg), gene 557037; assay: ATG_zfPPARg_XSP2: Attagene TRANS-FACTORIAL Multi-Species (XSP2) HepG2 Assay for zebrafish Peroxisome Proliferator-activated Receptor gamma (PPARg) (AID 2283833);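 further: actives increase reporter signal over DMSO so AC50 reflects activation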
Summary of the method: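 Cell-based transactivation of a chimeric zebrafish PPARg-GAL4 receptor was assessed in transiently transfected HepG2 cells after 24 h of treatment. Reporter mRNA induction, detected fluorescently after RT-PCR, was analysed in the positive direction against DMSO.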

[8] = system: turtle Thyroid Hormone Receptor, alpha (TRa), gene 101949057; assay: ATG_trTRa_XSP2: Attagene TRANS-FACTORIAL Multi-Species (XSP1) HepG2 Assay for turtle Thyroid Hormone Receptor, alpha (TRa) (AID 2283834);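 further: hits raise reporter mRNA over the DMSO baseline so AC50 marks activators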
Summary of the method: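 Gain-of-signal reporter transcription measured in transiently transfected HepG2 at 24 h post-dose. Fluorescent RT-PCR products were resolved by capillary electrophoresis and compared with DMSO vehicle.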

[9] = ATG_M_61_XSP2: Attagene TRANS-FACTORIAL Multi-Species (XSP2) HepG2 Assay for M61 Transcription Factor (Internal Marker) (AID 2283835; active means hit-call score of the fitted dose curve at least 0.9, where 1 is the maximum; inactive means score below 0.9;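 further: active means a rise in signal above the DMSO baseline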)
Summary of the method: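 HepG2 cells transiently transfected with multiple GAL4-UAS reporter units; 3 nM 6-alpha-fluorotestosterone and 1.5 nM norgestrel present to stimulate androgen receptor. After 24 h compound exposure, reporter mRNA measured by RT-PCR and capillary electrophoresis fluorescence, gain-of-signal versus DMSO baseline.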

[10] = ATG_XTT_Cytotoxicity_XSP2: Cytotoxicity Assessment in the Attagene TRANS-FACTORIAL Multi-Species (XSP2) HepG2 Assay (AID 2283837)
Summary of the method: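 HepG2 cells, transiently transfected with multiple reporter constructs, exposed to chemical for 24 h. Cell number assessed with XTT fluorescence read-out; loss of signal fitted relative to DMSO.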

[11] = target: human Thyroid hormone Receptor beta (TRb), THRB (gene 7068) (UniProt P10828); assay: ATG_hTRb_XSP2: Attagene TRANS-FACTORIAL Multi-Species (XSP2) HepG2 Assay for human Thyroid hormone Receptor beta (TRb) (AID 2283840);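 further: actives raise reporter mRNA so potency reflects agonist-like gain of signal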
Summary of the method: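 In this cell-based multiplex, HepG2 liver cells carrying transfected GAL4-UAS reporter constructs are exposed to chemical for 24 hours, then reporter transcripts are measured by RT-PCR with capillary electrophoresis, scored as gain of signal against DMSO.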

[12] = target: chicken Estrogen Receptor (ERa), ESR1 (gene 396099) (UniProt P06212); assay: ATG_chERa_XSP2: Attagene TRANS-FACTORIAL Multi-Species (XSP2) HepG2 Assay for chicken Estrogen Receptor (ERa) (AID 2283817);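 further: actives raise reporter signal above DMSO so AC50 reflects ER activation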
Summary of the method: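 HepG2 cells transiently transfected with multiplexed GAL4-UAS reporter units expressing chimeric chicken ERa-Gal4; 24 h compound exposure. Reporter mRNA measured by RT-PCR with 6-FAM labelling, HpaI digestion and capillary electrophoresis; gain-of-signal fitted versus DMSO.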

[13] = system: zebrafish Estrogen Receptor (ER2a), gene 317734; assay: ATG_zfER2a_XSP2: Attagene TRANS-FACTORIAL Multi-Species (XSP2) HepG2 Assay for zebrafish Estrogen Receptor (ER2a) (AID 2283818);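 further: hits raise reporter mRNA so AC50 reflects activation of zebrafish ER2a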
Summary of the method: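 HepG2 cells transiently transfected with GAL4-UAS reporter units and chimeric zebrafish ER2a-Gal4, exposed 24 h; medium contains 3 nM 6-alpha-fluorotestosterone and 1.5 nM norgestrel. Reporter mRNA quantified by RT-PCR, HpaI digestion, capillary electrophoresis; gain versus DMSO.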

[14] = system: chicken Androgen Receptor (AR), gene 422165; assay: ATG_chAR_XSP2: Attagene TRANS-FACTORIAL Multi-Species (XSP2) HepG2 Assay for chicken Androgen Receptor (AR) (AID 2283819);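 further: hits raise reporter mRNA above DMSO so potency is for activation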
Summary of the method: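 HepG2 cells transiently transfected with chicken AR–GAL4 chimeric reporter constructs, stimulated with 3 nM 6-alpha-fluorotestosterone plus 1.5 nM norgestrel, dosed 24 h. Reporter mRNA quantified by RT-PCR and capillary electrophoresis; gain of signal fitted versus DMSO.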

[15] = system: frog Estrogen Receptor (ER), gene 398734; assay: ATG_frER1_XSP2: Attagene TRANS-FACTORIAL Multi-Species (XSP2) HepG2 Assay for frog Estrogen Receptor (ER) (AID 2283821);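 further: hits raise reporter mRNA above DMSO baseline so potency means agonist or activator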
Summary of the method: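 HepG2, transient MRTU transfection, chimeric NR-GAL4/UAS reporters; 24 h compound exposure, 24-well. Readout: reporter mRNA via RT-PCR + capillary electrophoresis, fluorescence. Positive fit vs DMSO baseline.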

[16] = system: frog Androgen Receptor (AR), gene 399456; assay: ATG_frAR_XSP2: Attagene TRANS-FACTORIAL Multi-Species (XSP2) HepG2 Assay for frog Androgen Receptor (AR) (AID 2283824);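 further: actives raise reporter signal above DMSO so AC50 reflects agonist-like induction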
Summary of the method: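 HepG2 cells transiently transfected with GAL4-UAS reporter units and frog (Xenopus laevis) AR-Gal4 chimera; reporter mRNA measured 24 h after dosing by RT-PCR and capillary electrophoresis. Gain of signal fitted relative to DMSO baseline.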

[17] = target: Estrogen receptor (Homo sapiens) (UniProt P03372); assay: ATG_hERa_XSP2: Attagene TRANS-FACTORIAL Multi-Species (XSP2) HepG2 Assay for human Estrogen Receptor (ERa) (AID 2283827)
Summary of the method: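 HepG2 cells transiently transfected with multiplexed GAL4-UAS reporters driven by chimeric receptor-Gal4 proteins, dosed 24 h with 3 nM 6-alpha-fluorotestosterone and 1.5 nM norgestrel present. Reporter mRNA by RT-PCR and capillary electrophoresis; gain-of-signal fit versus DMSO.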

[18] = target: human Thyroid hormone Receptor alpha (TRa), THRA (gene 7067) (UniProt P10827); assay: ATG_hTRa_XSP2: Attagene TRANS-FACTORIAL Multi-Species (XSP2) HepG2 Assay for human Thyroid hormone Receptor alpha (TRa) (AID 2283838)
Summary of the method: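 HepG2 cells transiently transfected with multiplexed GAL4-UAS reporter units and exogenous NR-GAL4 chimeras; 24 h chemical exposure with 3 nM 6-alpha-fluorotestosterone and 1.5 nM norgestrel present. Reporter mRNA measured by RT-PCR, FAM labelling, HpaI digestion, capillary electrophoresis; gain-of-signal versus DMSO.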

[19] = ATG_M_19_XSP2: Attagene TRANS-FACTORIAL Multi-Species (XSP2) HepG2 Assay for M32 Transcription Factor (Internal Marker) (AID 2283822)
Summary of the method: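 Internal background marker in a multi-species nuclear receptor TRANS panel: transfected HepG2 cells exposed 24 h, with 3 nM 6-alpha-fluorotestosterone and 1.5 nM norgestrel present. Readout is RT-PCR of reporter transcripts resolved by capillary electrophoresis, gain-of-signal versus DMSO.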

[20] = system: zebrafish Androgen Receptor (AR), gene 100005148; assay: ATG_zfAR_XSP2: Attagene TRANS-FACTORIAL Multi-Species (XSP2) HepG2 Assay for zebrafish Androgen Receptor (AR) (AID 2283825);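 further: hits raise reporter mRNA above DMSO so AC50 reflects agonist-type gain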
Summary of the method: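 Zebrafish AR–GAL4 chimera transiently expressed with GAL4-UAS reporter in HepG2 cells, co-stimulated with 3 nM 6-alpha-fluorotestosterone and 1.5 nM norgestrel; 24 h dosing, reporter mRNA read by RT-PCR/capillary electrophoresis versus DMSO.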

Measured: AC50

Peroxisome proliferator-activated receptor gamma (Homo sapiens), sequence (P37231 whole entry, looked up, the tested form may be a part): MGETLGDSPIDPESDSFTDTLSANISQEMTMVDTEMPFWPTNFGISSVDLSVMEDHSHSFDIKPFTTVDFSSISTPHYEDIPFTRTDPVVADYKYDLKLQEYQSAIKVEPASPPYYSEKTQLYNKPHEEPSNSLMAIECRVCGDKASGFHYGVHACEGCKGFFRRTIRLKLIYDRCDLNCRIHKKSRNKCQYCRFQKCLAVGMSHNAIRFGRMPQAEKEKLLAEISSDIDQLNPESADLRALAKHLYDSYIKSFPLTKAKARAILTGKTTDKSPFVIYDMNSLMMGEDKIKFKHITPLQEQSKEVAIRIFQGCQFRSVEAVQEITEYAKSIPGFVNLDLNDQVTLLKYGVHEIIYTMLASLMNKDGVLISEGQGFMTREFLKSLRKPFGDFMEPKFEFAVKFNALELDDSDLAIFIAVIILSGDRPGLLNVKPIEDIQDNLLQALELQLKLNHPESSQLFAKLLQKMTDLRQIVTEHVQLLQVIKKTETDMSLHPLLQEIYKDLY
human Thyroid hormone Receptor alpha (TRa), THRA (gene 7067), sequence (P10827 whole entry, looked up, the tested form may be a part): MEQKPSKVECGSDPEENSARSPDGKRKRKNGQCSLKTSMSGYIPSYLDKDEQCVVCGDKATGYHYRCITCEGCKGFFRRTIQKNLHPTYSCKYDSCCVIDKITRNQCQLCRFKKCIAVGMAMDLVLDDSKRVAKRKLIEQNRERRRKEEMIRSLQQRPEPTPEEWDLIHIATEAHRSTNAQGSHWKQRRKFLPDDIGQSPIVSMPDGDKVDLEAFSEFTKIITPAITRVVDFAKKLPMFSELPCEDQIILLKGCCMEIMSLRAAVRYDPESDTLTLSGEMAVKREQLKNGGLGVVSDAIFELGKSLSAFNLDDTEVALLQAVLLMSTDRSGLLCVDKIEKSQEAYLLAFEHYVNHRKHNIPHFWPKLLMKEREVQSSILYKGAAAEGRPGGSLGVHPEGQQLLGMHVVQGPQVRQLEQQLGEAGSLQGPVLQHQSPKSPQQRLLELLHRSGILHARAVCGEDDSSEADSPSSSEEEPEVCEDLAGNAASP
mouse Peroxisome Proliferator-activated Receptor gamma (PPARg), Pparg (gene 19016), sequence (P37238 whole entry, looked up, the tested form may be a part): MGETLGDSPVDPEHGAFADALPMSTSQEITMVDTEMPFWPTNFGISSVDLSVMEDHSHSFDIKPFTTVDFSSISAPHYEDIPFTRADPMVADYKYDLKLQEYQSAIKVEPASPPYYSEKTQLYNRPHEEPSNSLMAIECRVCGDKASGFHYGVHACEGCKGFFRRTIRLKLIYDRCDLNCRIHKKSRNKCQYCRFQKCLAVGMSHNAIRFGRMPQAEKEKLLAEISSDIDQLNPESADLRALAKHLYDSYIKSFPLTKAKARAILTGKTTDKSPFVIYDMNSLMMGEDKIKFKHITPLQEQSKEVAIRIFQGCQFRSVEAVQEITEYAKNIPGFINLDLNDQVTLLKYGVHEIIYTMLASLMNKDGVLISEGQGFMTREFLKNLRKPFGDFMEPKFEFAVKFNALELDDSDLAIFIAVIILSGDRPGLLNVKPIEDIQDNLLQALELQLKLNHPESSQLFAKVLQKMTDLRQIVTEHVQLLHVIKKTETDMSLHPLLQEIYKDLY
zebrafish Thyroid Hormone Receptor alpha (TRa), thraa (gene 30670), sequence (Q98867 whole entry, looked up, the tested form may be a part): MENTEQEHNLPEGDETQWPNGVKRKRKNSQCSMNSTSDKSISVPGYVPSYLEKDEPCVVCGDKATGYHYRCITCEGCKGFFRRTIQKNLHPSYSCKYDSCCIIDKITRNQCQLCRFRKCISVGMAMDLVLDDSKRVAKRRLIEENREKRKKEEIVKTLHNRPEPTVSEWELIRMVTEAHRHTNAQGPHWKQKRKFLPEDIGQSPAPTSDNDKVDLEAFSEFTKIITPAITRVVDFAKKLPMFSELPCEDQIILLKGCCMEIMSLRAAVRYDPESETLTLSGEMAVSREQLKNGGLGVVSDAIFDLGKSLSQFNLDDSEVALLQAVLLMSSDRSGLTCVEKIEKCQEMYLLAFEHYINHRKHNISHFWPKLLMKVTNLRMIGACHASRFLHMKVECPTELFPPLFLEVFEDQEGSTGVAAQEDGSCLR
human Thyroid hormone Receptor beta (TRb), THRB (gene 7068), sequence (P10828 whole entry, looked up, the tested form may be a part): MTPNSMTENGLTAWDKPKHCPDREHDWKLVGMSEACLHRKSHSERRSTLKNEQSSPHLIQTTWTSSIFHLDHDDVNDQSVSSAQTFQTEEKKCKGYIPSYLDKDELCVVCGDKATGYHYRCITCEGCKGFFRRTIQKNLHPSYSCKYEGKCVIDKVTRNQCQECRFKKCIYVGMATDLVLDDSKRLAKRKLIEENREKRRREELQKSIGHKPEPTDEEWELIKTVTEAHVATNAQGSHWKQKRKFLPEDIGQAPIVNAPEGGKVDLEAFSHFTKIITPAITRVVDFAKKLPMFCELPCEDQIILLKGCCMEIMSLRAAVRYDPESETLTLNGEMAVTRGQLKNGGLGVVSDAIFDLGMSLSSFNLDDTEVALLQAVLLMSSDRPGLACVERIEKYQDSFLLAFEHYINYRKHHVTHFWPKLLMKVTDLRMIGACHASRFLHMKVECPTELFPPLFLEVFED
Nuclear receptor subfamily 1 group I member 2 (Mus musculus), sequence (O54915 whole entry, looked up, the tested form may be a part): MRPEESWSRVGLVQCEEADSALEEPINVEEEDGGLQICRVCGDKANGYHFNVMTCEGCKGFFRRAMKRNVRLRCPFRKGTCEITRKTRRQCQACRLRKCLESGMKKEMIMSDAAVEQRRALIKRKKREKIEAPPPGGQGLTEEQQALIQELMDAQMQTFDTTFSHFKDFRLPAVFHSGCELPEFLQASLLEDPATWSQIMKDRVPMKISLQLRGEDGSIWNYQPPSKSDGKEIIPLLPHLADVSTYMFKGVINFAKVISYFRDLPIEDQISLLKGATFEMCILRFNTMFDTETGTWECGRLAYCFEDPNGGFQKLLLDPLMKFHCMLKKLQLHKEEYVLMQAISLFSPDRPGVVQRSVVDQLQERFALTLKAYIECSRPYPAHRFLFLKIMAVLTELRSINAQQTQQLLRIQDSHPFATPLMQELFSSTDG
chicken Estrogen Receptor (ERa), ESR1 (gene 396099), sequence (P06212 whole entry, looked up, the tested form may be a part): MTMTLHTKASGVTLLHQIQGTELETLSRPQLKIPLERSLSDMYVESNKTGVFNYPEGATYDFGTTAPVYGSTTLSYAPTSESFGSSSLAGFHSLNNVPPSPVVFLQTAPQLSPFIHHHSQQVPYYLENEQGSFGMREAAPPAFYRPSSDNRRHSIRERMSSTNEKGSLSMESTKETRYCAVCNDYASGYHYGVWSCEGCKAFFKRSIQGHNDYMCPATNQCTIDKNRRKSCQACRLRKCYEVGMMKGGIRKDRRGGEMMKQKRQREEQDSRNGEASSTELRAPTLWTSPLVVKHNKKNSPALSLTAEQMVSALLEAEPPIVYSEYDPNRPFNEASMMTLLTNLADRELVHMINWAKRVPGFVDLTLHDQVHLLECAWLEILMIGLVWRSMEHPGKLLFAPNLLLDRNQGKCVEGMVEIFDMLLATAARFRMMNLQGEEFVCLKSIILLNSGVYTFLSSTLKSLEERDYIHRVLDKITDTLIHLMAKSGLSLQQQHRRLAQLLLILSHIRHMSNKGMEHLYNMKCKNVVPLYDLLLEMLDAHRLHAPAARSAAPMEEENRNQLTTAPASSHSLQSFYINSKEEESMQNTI
Estrogen receptor (Homo sapiens), sequence (P03372 whole entry, looked up, the tested form may be a part): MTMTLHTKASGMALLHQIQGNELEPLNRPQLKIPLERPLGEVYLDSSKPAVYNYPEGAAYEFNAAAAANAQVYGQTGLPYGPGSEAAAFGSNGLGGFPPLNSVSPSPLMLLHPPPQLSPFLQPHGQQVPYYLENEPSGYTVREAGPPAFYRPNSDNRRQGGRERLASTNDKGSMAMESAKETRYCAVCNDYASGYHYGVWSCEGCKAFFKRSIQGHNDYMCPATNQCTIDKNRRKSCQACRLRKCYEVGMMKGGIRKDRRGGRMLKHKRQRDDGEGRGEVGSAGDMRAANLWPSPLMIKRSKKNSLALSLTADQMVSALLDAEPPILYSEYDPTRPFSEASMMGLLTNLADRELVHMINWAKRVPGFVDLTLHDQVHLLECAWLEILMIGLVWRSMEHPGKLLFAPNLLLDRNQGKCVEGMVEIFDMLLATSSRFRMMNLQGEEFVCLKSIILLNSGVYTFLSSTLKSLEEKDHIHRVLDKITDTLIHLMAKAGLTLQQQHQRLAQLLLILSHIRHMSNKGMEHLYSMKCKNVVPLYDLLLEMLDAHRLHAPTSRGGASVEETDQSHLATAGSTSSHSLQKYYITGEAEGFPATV

CCC(=C(c1ccc(O)cc1)c1ccc(OCCN(C)C)cc1)c1ccccc1
active: [3] 11.3 µM and 12.9 µM | [4] 10.7 µM and 7.1 µM | [5] 4.97 µM and 6.16 µM | [6] 11.6 µM | [10] 32.1 µM
inactive: [1] | [2] | [6] | [7] | [8] | [9] | [11]

CCCOC(=O)c1ccc(O)cc1
active: [12] 27.8 µM and 9.35 µM | [13] 51 µM and 3.49 µM | [14] 32 µM | [15] 27.7 µM and 407 nM | [1] 65.8 µM and 8.51 µM | [17] 23.5 µM and 2.61 µM | [2] 38.2 µM and 1.53 µM | [3] 66.4 µM and 100 µM | [4] 100 µM and 87.6 µM | [11] 100 µM
inactive: [16] | [5] | [6] | [7] | [8] | [9] | [10] | [18] | [11]

c1ccc2c(c1)ccc1ccccc12
inactive: [12] | [13] | [15] | [1] | [17] | [2] | [3] | [4] | [5] | [7] | [8] | [9] | [10] | [18] | [11]
active: [1] 80.9 µM | [17] 21.3 µM | [2] 57.3 µM

C#C[C@]1(O)CC[C@H]2[C@@H]3CCC4=CC(=O)CC[C@@H]4[C@H]3CC[C@@]21C
active: [12] 76.6 nM | [13] 83.4 nM | [1] 0.299 µM | [16] 2.8 µM | [20] 1.84 µM | [2] 1.5 µM | [5] 529 nM
inactive: [19] | [4] | [7] | [8] | [11]
